An excerpt weighted towards active compounds, which were near 1.6% of everything screened.
KCNQ2 enhance – KCNQ2 (rat) channel potentiation; CHO-K1 KCNQ2, FluxOR thallium flux fluorescence; active compounds read high; B-score at 10 µM; 310,000 tested, 0.54% active;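 active = fluorescence ratio B-score at least 3 SD of library B-scores, with initial fluorescence B-score within 3 of them, cut at about 5.3 in these data; same plate scores as AID 2156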;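 also: B-score of peak minus minimum over baseline fluorescence ratio after K+ and Tl+ stimulus; positive B-score means potentiation of KCNQ2 with more thallium influx and brighter signal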
Target sequence (O88943 whole entry, looked up): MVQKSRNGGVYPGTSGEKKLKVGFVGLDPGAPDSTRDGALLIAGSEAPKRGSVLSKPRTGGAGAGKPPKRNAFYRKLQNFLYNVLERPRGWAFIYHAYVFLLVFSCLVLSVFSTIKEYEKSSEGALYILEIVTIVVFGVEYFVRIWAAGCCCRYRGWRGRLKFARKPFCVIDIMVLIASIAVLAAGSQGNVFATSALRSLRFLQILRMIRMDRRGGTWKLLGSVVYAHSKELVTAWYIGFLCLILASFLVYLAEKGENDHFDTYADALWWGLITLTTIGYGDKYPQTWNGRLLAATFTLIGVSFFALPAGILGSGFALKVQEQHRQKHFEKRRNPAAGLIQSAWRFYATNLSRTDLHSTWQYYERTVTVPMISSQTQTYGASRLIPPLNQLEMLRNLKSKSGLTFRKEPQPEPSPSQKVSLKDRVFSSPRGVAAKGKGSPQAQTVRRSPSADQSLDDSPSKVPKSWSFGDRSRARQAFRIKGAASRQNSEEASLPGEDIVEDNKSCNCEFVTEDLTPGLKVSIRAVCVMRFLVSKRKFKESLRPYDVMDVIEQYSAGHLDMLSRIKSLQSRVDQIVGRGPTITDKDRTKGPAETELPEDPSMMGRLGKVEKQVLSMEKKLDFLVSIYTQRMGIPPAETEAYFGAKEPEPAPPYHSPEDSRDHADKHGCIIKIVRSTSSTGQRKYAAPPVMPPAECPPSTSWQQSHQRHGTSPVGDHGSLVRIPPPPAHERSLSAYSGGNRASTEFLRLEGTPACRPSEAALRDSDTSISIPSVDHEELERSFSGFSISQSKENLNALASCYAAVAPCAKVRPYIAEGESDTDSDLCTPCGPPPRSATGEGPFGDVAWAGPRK
KCNQ2 block – blocks the rat KCNQ2 potassium channel | O88943 | CHO-K1 KCNQ2, FluxOR thallium flux, 20 min; active compounds read low | B-score at 10 µM | 310,000 tested, 1.1% active;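 active = fluorescence ratio B-score at most minus 3 library SDs, with starting brightness B-score within 2 library SDs, cut at about -5.5 in these data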
* marks the source's active call; other numbers are inactive results; i = inactive; . = no result shown.

SMILES	KCNQ2 enhance	KCNQ2 block
COc1ccc(CNC(=O)C(c2ccc(C)o2)N(Cc2cccs2)C(=O)Cc2cccs2)cc1 (stereo not given)	-6.43	-6.43*
CC(C)(C)n1nnnc1C(c1ccc(Cl)cc1)N(Cc1cccnc1)Cc1ccco1 (stereo not given)	-6.18	-6.18*
C=CCn1c(SCc2c(C)noc2C)nc2cc(C(=O)O)ccc2c1=O	0.07	i
CCOC(=O)Cn1c(S(=O)(=O)Cc2ccc(Cl)cc2)nc(-c2ccccc2)c1-c1ccccc1	-6.52	-6.52*
O=C(COc1cc2oc(=O)cc(-c3ccccc3)c2cc1Cl)NCc1ccccn1	1.14	i
O=C(Nc1ccc(C(=O)NCCCN2CCN(c3ccc(F)cc3)CC2)cc1)C1=CSCCO1	0.72	i
Cc1cccc(N2CCN(S(=O)(=O)c3cc(-c4cc(C)no4)ccc3C)CC2C)c1 (stereo not given)	.	i
CC(C)N(C(=O)COc1ccc(Br)cc1Cl)C(C)C	-5.68	-5.68*
Cc1cccc(NC(=O)CCCCCN2C(=O)[C@@H]3Cc4ccccc4CN3C2=O)c1	.	i
Cc1ccc(C(=O)N2CCN(C)CC2)cc1S(=O)(=O)N1CCCCCC1	.	i
O=C(Sc1cccc2cccnc12)c1ccccc1Br	-6.18	-6.18*
COc1ccc(C(CCNCc2ccccc2)c2ccc(F)cc2)cc1 (stereo not given)	.	i
C=C1CCN([C@@H](Cc2ccccc2)C(=O)NCc2ccc(Cl)cc2)S(=O)(=O)c2ccccc21	-6.01	-6.01*
Cc1cccc(NC(=O)[C@H](Cc2c[nH]c3ccccc23)NC(=O)[C@@H]2Cc3ccccc3CN2)c1	-6.45	-6.45*
CCn1cc(CCCC(=O)NCc2cccc(OC)c2)c2ccccc21	.	i
COC(=O)C1CCCN1C(=O)COc1ccc(Br)cc1Cl (stereo not given)	6.63*	i
C=CCn1c(=S)[nH]c2cc(-c3ccccc3)sc2c1=O	2.81	i
CCOC(=O)c1c(C)n(C)c2ccc(OCC(O)CNC(CC)CO)cc12 (stereo not given)	1.21	i
Cc1csc(N2CCCC2c2nc3cc(Cl)c(N4CCCCC4)cc3n2CCCO)n1 (stereo not given)	2.37	i
O=C(/C=C/c1ccc([N+](=O)[O-])cc1)NCc1ccco1	0.51	i
CC(C)Oc1ccc(C(=O)NC2CCCCC2)cc1	.	i
CC(C)SCCCCOc1ccc2ccccc2c1	-6.89	-6.89*
CN1/C(=C\C(=O)COC(=O)c2ccc(O)c(O)c2)C(C)(C)c2ccccc21	-6.51	-6.51*
O=C(N/N=C/c1cccs1)c1cnccn1	.	i
CCCNC(=O)CCc1c(C)nc2nc(C)nn2c1C	0.7	i
SMILES	KCNQ2 enhance	KCNQ2 block
COc1ccccc1CN1C(=O)CN(C2CCCCCC2)C(=O)C1c1ccc(F)cc1 (stereo not given)	-6.14	-6.14*
CC(=O)c1ccccc1Oc1ncnc(N)c1[N+](=O)[O-]	.	i
COc1ccccc1CN(C)C(=O)C(c1ccccc1)c1ccccc1	-5.63	-5.63*
COc1ccc(NC(=O)NCCCN2CCC(Cc3ccccc3)CC2)cc1	.	i
O=S(=O)(c1ccc(Br)s1)N1CCC2(CC1)OCCO2	.	i
CC(=O)Nc1cccc(-c2nnc(-c3ccc(C)cc3)o2)c1	.	i
COc1ccc2cc(-c3[nH]ncc3CN3CCCN(c4ccccc4)CC3)ccc2c1	.	i
Cc1ccc(NC(=O)CN(Cc2ccco2)Cc2ccccc2O)cc1C	-5.81	-5.81*
CCNNC(=O)C(O)(Cc1ccccc1)Cc1ccccc1	.	i
Cc1nc(NC(=O)c2cccc(Cl)c2)sc1C(=O)N1CCCCC1	-7.47	-7.47*
Cc1ccc(S(=O)(=O)Nc2cc(C)c(O)c(Sc3n[nH]c(C)n3)c2)cc1	.	i
O=C(Nc1cc(S(=O)(=O)N2CCOCC2)ccc1N1CCCC1)c1cccnc1Cl	.	i
COc1ccc([N+](=O)[O-])cc1/C=N/NC(=O)CNC(=O)c1cccc(F)c1	.	i
O=C(COc1ccc([N+](=O)[O-])cc1)NNC(=O)Nc1cccc(F)c1	1.44	i
CC1=NNC(=O)C1CCC(=O)N/N=C/C=C/c1ccccc1 (stereo not given)	0.85	i
C=CCc1ccc(OCCn2cccc2C=O)c(OC)c1	7.61*	i
CCOC(=O)N1CCN(Cc2cc(Cl)c3cccnc3c2O)CC1	14.8*	i
Cc1ccc(NC(=S)NCCSc2ccc(Cl)cc2)cc1	3.24	i
COc1ccc(S(=O)(=O)Nc2ccccc2OC)cc1C	1.57	i
N#Cc1c(-c2ccccc2)c(-c2ccccc2)n(Cc2ccco2)c1NC(=O)c1cccs1	-6.34	-6.34*
COC(=O)c1ccc(COc2ccccc2OC)o1	0.51	i
CCOC(=O)c1c(C)[nH]c(C=C2C(=O)CCCC2=O)c1O	0.42	i
COc1ccc(/C=C2\SC(=N)N(c3nccs3)C2=O)cc1OC	4.81	i
CC(=O)N1c2ccc(S(=O)(=O)N3CCCC(C(=O)Nc4ccc(F)cc4)C3)cc2CC1C (stereo not given)	0.01	i
CCc1ccc(S(=O)(=O)NCCc2csc(-c3ccccc3)n2)s1	.	i
SMILES	KCNQ2 enhance	KCNQ2 block
C/C(=N\NC(=O)c1nnn(-c2nonc2N)c1CN1CCCCCC1)c1ccc(Br)cc1	.	i
Cc1ccc(N2C(=O)C3C4C=CC(CC4)C3C2=O)c([N+](=O)[O-])c1 (stereo not given)	.	i
Cc1ccccc1OCC(=O)Nc1ccc(C)c(S(=O)(=O)N2CCCCCC2)c1	-6.07	-6.07*
O=C(CN(c1cccc(Cl)c1)S(=O)(=O)c1ccc(Cl)cc1)N1CCc2ccccc2C1	-6.54	-6.54*
C[C@@H](NCCc1ccc(O)cc1)[C@@H](O)c1ccc(O)cc1	0.08	i
CC(/C=C1\N=C(SCc2ccccc2)SC1=O)=C\c1ccccc1	.	i
C/C=C/c1ccc(OCCOc2cc(C=O)ccc2OC)c(OC)c1	0.03	i
CCOC(=O)CC1(NC(=O)c2cc(COc3c(F)cccc3F)on2)CCCCC1	-5.68	-5.68*
Cn1cc(SCC(=O)N2CCOCC2)c2ccccc21	.	i
O=C(Cc1csc(NC(=O)c2ccc(F)cc2)n1)NO	-5.66	-5.66*
N#C/C(=C/c1ccc(N2CCCCC2)o1)c1cccc(F)c1	.	i
COc1ccc(C(=O)/C=C/Nc2ccc([N+](=O)[O-])cc2)cc1	.	i
Cc1ccc(-c2c(C(=O)NCc3ccc(F)cc3)oc(=O)c3ccccc23)cc1	9.22*	i
CSc1ccccc1OCc1cc(C(=O)N(C)C2CCCc3ccccc32)no1 (stereo not given)	.	i
Cc1ccc(C(C)C)c(OCC(=O)NC(=S)Nc2ccccc2N2CCOCC2)c1	-6.45	-6.45*
CCN(CC(=O)Nc1ccc(NC(C)=O)cc1)C(=O)c1cccnc1Sc1ccc(C)c(C)c1	.	i
COc1ccc(CNCc2ccncc2)c(OC)c1	1.5	i
COc1ccc(/C=N/N2CCN(c3ccccc3OC)CC2)cc1Br	.	i
CCOc1ccc2nc(SCC(=O)N3CCCc4ccccc43)sc2c1	.	i
Cc1nn(C(=O)CNC(=O)c2ccccc2)c(C)c1C	8.95*	i
Cc1ccc(S(=O)(=O)NCc2ccc3[nH]c(C)cc3c2)cc1	.	i
Cc1c(CNC2CCCC2)c(C(=O)O)c(C)n1Cc1ccccc1	.	i

From PubChem BioAssay
